Compound activity (PubChem BioAssay)
Compounds with a hit are over-represented: about 6.7% of the library has one in this group of screens.
Pf Dd2 inh: inhibitors of Plasmodium falciparum Dd2 growth; P. falciparum Dd2 growth, SYBR Green, 72 h; hits give low values; activity change, % at 10 µM; 2.3% of 94,000 active; AID 1159554; in the data active = activity change below about -80%; inconclusive = no clear call, values can overlap the other calls
C diff HTS: C. difficile growth inhibition | Clostridium difficile clinical isolate growth, OD600, 24 h; hits give low values | growth activity, negative = inhibition, % at 16 µg/mL (by protocol) | 0.25% of 86,000 active;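 active = mean growth activity at or below -80% and every replicate also at or below -80%; inconclusive = mean at or below -80% but some replicate above -80%; inactive = mean growth activity above -80%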;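 note: 0% = DMSO wells and -100% = levofloxacin 16 µg/mL wells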
T cruzi growth-1: blocks T. cruzi growth in NIH3T3 culture; 5.9% of 77,000 active; inhibition, % at 8.34 µM; AID 624255; T. cruzi beta-gal in NIH3T3, GalScreen luminescence, 90 h;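 active = mean inhibition above about 93%, with at least 55% of replicates each passing it, limit read from the data, passing the limit was not always enough; inconclusive = only one of those two conditions holds; inactive = neither condition holds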
T cruzi growth-2: blocks T. cruzi growth in NIH3T3 host cells. shares compounds with T cruzi growth-1. T. cruzi beta-gal in NIH3T3, GalScreen luminescence, 90 h. inhibition, % at 8.35 µM. 72% of 5,600 active;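 active = mean replicate inhibition above about 95% and at least 55% of replicates individually reaching it, limit read from the data; inconclusive = only one of the two criteria is met; inactive = neither criterion is met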
T cruzi growth-3: blocks T. cruzi growth in NIH3T3 host cells; shares compounds with T cruzi growth-1; inhibition, % at 2.09 µM; T. cruzi beta-gal in NIH3T3, GalScreen luminescence, 90 h; 21% of 5,600 active;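 active = mean inhibition above about 95%, with at least 55% of replicates also reaching it, limit read from the data; inconclusive = meets just one of the two conditions; inactive = meets neither condition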;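 note: plate controls were neutral control median for no effect and positive control median for full effect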
NIH3T3 tox: NIH/3T3 (mouse) viability loss | AID 651742 | cytotoxicity (signal decrease), % at 8.35 µM | NIH/3T3 viability, CellTiter-Glo ATP luminescence, 90 h | 14% of 5,600 active | shares compounds with T cruzi growth-1;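 active = mean signal decrease across replicates above about 35% based on untreated-well scatter, with enough replicates individually passing, limit read from the data; inconclusive = no rule stated though some were filed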;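 note: 0% = median of neutral control wells and 100% = median of positive control wells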
3T3 cytotox 2: NIH/3T3 (mouse) viability loss. shares compounds with T cruzi growth-1. NIH/3T3 viability, CellTiter-Glo ATP luminescence, 90 h. inhibition, % at 24.9 µM. 56% of 5,600 active;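 active = mean loss of cell viability signal at or above a set limit, and enough replicates individually reaching it; inconclusive = meets only the mean limit or only the replicate share; inactive = meets neither condition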;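 note: 0% = median of neutral control wells and 100% = median of positive control wells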
* marks the source's active call; other numbers are inactive results; ? = inconclusive; . = not tested or not shown.

SMILES | Pf Dd2 inh | C diff HTS | T cruzi growth-1 | T cruzi growth-2 | T cruzi growth-3 | NIH3T3 tox | 3T3 cytotox 2
N#C[C@H]1[C@H](c2ccc(C#Cc3ccccc3F)cc2)[C@@H](CO)N1C(=O)C1CCC1 | -48 | 3 | 99* | 103* | 101* | -6 | 6
C[C@H](CO)N1C[C@H](C)[C@H](CN(C)Cc2ccc(C(=O)Nc3ccccc3N)cc2)Oc2c(NC(=O)Nc3ccc(F)cc3)cccc2C1=O | -79 | 13 | . | . | . | . | .
Cc1noc(C)c1S(=O)(=O)N(C)C[C@H]1OCCCC[C@H](C)Oc2ccc(NC(=O)Nc3cccc4ccccc34)cc2C(=O)N([C@H](C)CO)C[C@@H]1C | -42 | -11 | 116* | 101* | 41 | 2 | 35*
C[C@H](CO)N1C[C@H](C)[C@@H](CN(C)S(=O)(=O)c2ccc(F)cc2)Oc2ccc(NC(=O)Nc3ccccc3)cc2CC1=O | -56 | 20 | 9 | . | . | . | .
C[C@H]1CN([C@@H](C)CO)C(=O)c2cc(NS(=O)(=O)c3cccs3)ccc2O[C@H]1CN(C)Cc1ccc(C(=O)Nc2ccccc2N)cc1 | -49 | 5 | . | . | . | . | .
O=[N+]([O-])c1ccccc1S(=O)(=O)N1CCN(Cc2ccc(OCCO)cc2)CC1 | . | -3 | . | . | . | . | .
C[C@@H]1CN([C@@H](C)CO)S(=O)(=O)c2ccc(C3=CCCC3)cc2O[C@H]1CN(C)CC1CC1 | -28 | 4 | 93 | . | . | . | .
C[C@@H]1CN([C@H](C)CO)C(=O)Cc2cc(NC(=O)c3ccncc3)ccc2O[C@H]1CN(C)Cc1ccc(Oc2ccccc2)cc1 | -17 | -15 | 105* | 109* | 36 | 4 | 103*
Cn1cnc(S(=O)(=O)N2CC[C@H]3[C@H](CO)Nc4ccc(-c5ccc(F)cc5)cc4[C@H]32)c1 | -66 | -6 | 56 | . | . | . | .
Cc1ccccc1S(=O)(=O)N1CCCCN2[C@H](CO)[C@H](c3ccc(-c4cccnc4)cc3)[C@H]2C1 | -56 | 21 | 100* | 108* | 80 | 29 | 80*
COc1ccc(NC(=O)Nc2ccc3c(c2)CC(=O)N([C@@H](C)CO)C[C@@H](C)[C@H](CN(C)Cc2ccncc2)O3)cc1 | -1 | -5 | . | . | . | . | .
COCC(=O)Nc1ccc2c(c1)[C@H]1C[C@@H](CC(=O)NCc3ccc(-c4ccccc4)cc3)O[C@H](CO)[C@H]1O2 | -42 | 3 | 102* | 12 | -5 | 8 | 17
CN(C)CCCNC(=O)C[C@H]1C=C[C@@H](NS(=O)(=O)c2ccccc2)[C@H](CO)O1 | 14 | . | 34 | . | . | . | .
Cc1cccc(-c2ccc([C@H]3[C@@H](CO)N4C(=O)CN(C(=O)NC5CCCCC5)C[C@@H]34)cc2)c1 | -21 | -4 | . | . | . | . | .
Cc1noc(C)c1S(=O)(=O)N(C)C[C@@H]1OCCCC[C@H](C)Oc2ccc(NS(=O)(=O)c3ccc(F)cc3)cc2C(=O)N([C@@H](C)CO)C[C@H]1C | -48 | -9 | 52 | . | . | . | .
C[C@@H]1CCCCO[C@@H](CN(C)Cc2ccc3c(c2)OCO3)[C@H](C)CN([C@H](C)CO)C(=O)c2cc(NC(=O)Cc3ccccc3)ccc2O1 | -61 | -6 | 63 | . | . | . | .
CCCNC(=O)NC[C@@H]1[C@H](c2ccc(C3=CCCC3)cc2)[C@@H](CO)N1C(=O)CC | 12 | 4 | -41 | . | . | . | .
CNC[C@H]1OCCCC[C@H](C)Oc2ccc(NC(=O)c3ccccc3)cc2C(=O)N([C@H](C)CO)C[C@@H]1C | 5 | -2 | ? | 99* | -1 | 25 | 8
C[C@@H]1CN([C@H](C)CO)C(=O)c2cccc(NS(=O)(=O)c3cccs3)c2O[C@@H]1CN(C)C(=O)Nc1ccc(F)cc1 | -3 | -5 | 41 | . | . | . | .
C[C@@H]1CCCCO[C@@H](CN(C)S(C)(=O)=O)[C@H](C)CN([C@@H](C)CO)C(=O)c2cc(NC(=O)NC3CCCCC3)ccc2O1 | 54 | -3 | -26 | . | . | . | .
C[C@@H]1CN([C@H](C)CO)C(=O)c2cc(C3=CCCCC3)cnc2O[C@@H]1CN(C)Cc1ccccc1F | -3 | 7 | -144 | . | . | . | .
CN1CCN(C(=O)C[C@H]2CC[C@@H]3[C@H](COC[C@@H](O)CN3C(=O)C3CCOCC3)O2)CC1 | 43 | -4 | 18 | . | . | . | .
C[C@H](NC(=O)C[C@@H]1C=C[C@H](NC(=O)C2CCOCC2)[C@@H](CO)O1)c1ccccc1 | 18 | -1 | 40 | . | . | . | .
CCCC#Cc1ccc2c(c1)O[C@@H](CN(C)C(C)=O)[C@H](C)CN([C@H](C)CO)S2(=O)=O | -41 | 0 | -17 | . | . | . | .
CCC(=O)N1CCCCN2[C@@H](CO)[C@H](c3ccc(C#CCOC)cc3)[C@@H]2C1 | 2 | -1 | 82 | . | . | . | .
SMILES | Pf Dd2 inh | C diff HTS | T cruzi growth-1 | T cruzi growth-2 | T cruzi growth-3 | NIH3T3 tox | 3T3 cytotox 2
COc1ccc(C[C@H]2CCc3cnnn3COC[C@@H](Cc3ccccc3)NC2=O)cc1 | . | -9 | . | . | . | . | .
C[C@@H]1CCCCO[C@@H](CN(C)CC2CC2)[C@@H](C)CN([C@H](C)CO)C(=O)c2cc(NC(=O)CCCCCC(=O)Nc3ccccc3N)ccc2O1 | -78 | -2 | . | . | . | . | .
CCS(=O)(=O)N1CCCCN2[C@H](C1)[C@@H](c1ccc(C#Cc3ccccn3)cc1)[C@@H]2CO | 26 | -9 | 95 | . | . | . | .
C[C@@H]1CN([C@H](C)CO)C(=O)c2cc(NC(=O)Cc3ccccc3)ccc2O[C@@H](C)CCCCO[C@H]1CN(C)C(=O)Nc1ccc2c(c1)OCO2 | -74 | -1 | 53 | . | . | . | .
COCC(=O)Nc1ccc2c(c1)[C@H]1C[C@H](CC(=O)N[C@@H](C)c3ccccc3)O[C@H](CO)[C@H]1O2 | 5 | -7 | 58 | . | . | . | .
CCC(=O)N(C)C[C@@H]1Oc2cc(C#CCN(C)C)ccc2S(=O)(=O)N([C@H](C)CO)C[C@@H]1C | 3 | -2 | 94 | . | . | . | .
C[C@H](CO)N1C[C@H](C)[C@H](CN(C)C(=O)c2ccccc2)OCCCC[C@H](C)Oc2ccc(NS(=O)(=O)c3ccc(Cl)cc3)cc2C1=O | 32 | -8 | 101* | 91 | 34 | -8 | 6
CN(C)CC(=O)N1CC[C@@H]2[C@H]1c1cc(Br)ccc1N(C)[C@H]2CO | 31 | -3 | 65 | . | . | . | .
CC(C)CC#Cc1ccc2c(c1)O[C@H](CN(C)C(=O)C1CCC1)[C@@H](C)CN([C@@H](C)CO)S2(=O)=O | -54 | -10 | 106* | 107* | 83 | 15 | 104*
CC=Cc1ccc2n(c1=O)C[C@H]1[C@H](CO)[C@@H](C(=O)NCCC)N(C(=O)C3CCOCC3)[C@@H]21 (mixture of isomers) | . | -2 | 26 | . | . | . | .
C[C@H](CO)N1C[C@H](C)[C@H](CN(C)Cc2ccc(Oc3ccccc3)cc2)Oc2ccc(NC(=O)Nc3cccc4ccccc34)cc2C1=O | -65 | 9 | 123* | 104* | 100* | 33 | 37*
CN(C)C(=O)c1ccc(-c2ccc3c(c2)[C@@H]2[C@@H](CCN2C(=O)c2ccccc2)[C@H](CO)N3)cc1 | -23 | 7 | 15 | . | . | . | .
C[C@H](CO)N1C[C@H](C)[C@H](CN(C)Cc2ccc(-c3ccccc3)cc2)OCc2ccccc2-c2c(n(C)c3ccccc23)C1=O | ? | 18 | . | . | . | . | .
C[C@@H]1CCCCO[C@@H](CN(C)S(=O)(=O)c2ccccc2)[C@@H](C)CN([C@@H](C)CO)C(=O)c2cc(NC(=O)Nc3ccc(C(F)(F)F)cc3)ccc2O1 | -59 | 1 | 105* | 103* | 106* | 37* | 63*
